Legend:
Experiment in all cases: PBM binding z-score (relative to random genomic background probes); higher = stronger binding; sequences stand for … in GC…GCGATTGACAGCGTAGAATGAAGG
[1] = test system: FXR:RXRa (NR concentration 270 nM, RXRa partner concentration 90 nM)
Method in brief: (§1)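 Probes were double-stranded and carried 34-nt variable regions with direct-repeat seeds, single-nucleotide variants, half-site ablations and random human genomic background sequences, printed on custom Agilent 4×180K protein-binding microarrays. Arrays were incubated 1 h with ligand-free nuclear receptor dimers in PBS pH 7.4, 2% milk, 0.02% Triton X-100, 1 mM DTT, 0.2 mg/mL BSA and 0.4 mg/ml salmon testes DNA. Antibodies against each partner (one per run) detected binding, and scanned fluorescence was regression-normalized. Binding z-scores use the random background probes as reference.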

[2] = test system: LXRa:RXRa (NR concentration 270 nM, RXRa partner concentration 90 nM)
Method in brief: as §1

[3] = test system: LXRa homodimer (NR concentration 270 nM)
Method in brief: as §1

[4] = test system: LXRb:RXRa (NR concentration 270 nM, RXRa partner concentration 90 nM)
Method in brief: as §1

[5] = test system: LXRb homodimer (NR concentration 270 nM)
Method in brief: as §1

[6] = test system: PPARa:RXRa (NR concentration 270 nM, RXRa partner concentration 90 nM)
Method in brief: as §1

[7] = test system: PPARg:RXRa (NR concentration 180 nM, RXRa partner concentration 90 nM)
Method in brief: as §1

[8] = test system: PPARg:RXRa 270nM:90nM, anti-RXR (NR concentration 270 nM, RXRa partner concentration 90 nM)
Method in brief: as §1

[9] = test system: PPARg:RXRa 30nM:10nM, anti-RXR (NR concentration 30 nM, RXRa partner concentration 10 nM)
Method in brief: as §1

[10] = test system: PPARg:RXRa 90nM:30nM, anti-RXR (NR concentration 90 nM, RXRa partner concentration 30 nM)
Method in brief: as §1

[11] = test system: PPARg:RXRa DBDmut IVT, anti-RXR (DBD mutation: RXRa K156A/R161A, NR concentration 270 nM, RXRa partner concentration 90 nM)
Method in brief: as §1

[12] = test system: PPARg:RXRa IVT, anti-PPARg (NR concentration 270 nM, RXRa partner concentration 90 nM)
Method in brief: as §1

[13] = test system: PPARg DBDmut:RXRa IVT, anti-PPARg (DBD mutation: PPARg1 K132A/R137A, NR concentration 270 nM, RXRa partner concentration 90 nM)
Method in brief: as §1

[14] = test system: PPARg DBDmut IVT, anti-PPARg (DBD mutation: PPARg1 K132A/R137A, NR concentration 270 nM)
Method in brief: as §1

[15] = test system: PPARg homodimer (NR concentration 180 nM)
Method in brief: as §1

[16] = test system: PXR:RXRa (NR concentration 270 nM, RXRa partner concentration 90 nM)
Method in brief: as §1

[17] = test system: PXR homodimer (NR concentration 270 nM)
Method in brief: as §1

[18] = test system: RARa:RXR (NR concentration 270 nM, RXRa partner concentration 90 nM)
Method in brief: as §1

[19] = test system: RARa homodimer (NR concentration 270 nM)
Method in brief: as §1

[20] = test system: RARb:RXRa (NR concentration 270 nM, RXRa partner concentration 90 nM)
Method in brief: as §1

Sequence	PBM binding z-score [1]	PBM binding z-score [2]	PBM binding z-score [3]	PBM binding z-score [4]	PBM binding z-score [5]	PBM binding z-score [6]	PBM binding z-score [7]	PBM binding z-score [8]	PBM binding z-score [9]	PBM binding z-score [10]	PBM binding z-score [11]	PBM binding z-score [12]	PBM binding z-score [13]	PBM binding z-score [14]	PBM binding z-score [15]	PBM binding z-score [16]	PBM binding z-score [17]	PBM binding z-score [18]	PBM binding z-score [19]	PBM binding z-score [20]
AGAATGAGGTTAAGATCAGGGTAACAGAATACAT	2.5	2.47	0.0614	2.01	-0.068	3.68	2.64	2.66	0.832	1.9	3.19	3.28	1.74	0.532	1.13	1.73	0.602	2.85	0.262	2.08
TAGCCTAGGTCATGGGCCAGTAAACCACGCGAAC	4.54	3.68	0.175	2.43	-0.182	4.46	3.46	3.97	1.13	2.88	1.71	3.46	0.0624	0.0351	1.25	1.83	-0.321	2.72	-0.171	3.98
CCTATTAGTTGACCATAAGGGCTACCGAAGCTCG	0.118	0.0436	0.338	0.131	0.649	-0.0868	0.355	0.0189	0.219	0.0475	0.457	0.104	0.267	0.311	1.99	0.0462	0.632	0.373	1.97	0.623
CAAACTAGGTCACGGGAAGGTCAAAGTCCGCATG	6.63	5.83	4.52	5.56	0.929	6.51	10.1	7.81	6.78	7.95	8.72	9.17	2.85	3.73	5.61	5.97	1.41	7.17	1.78	5.43
TCTTGTATATCAAAGGTTAAGAAAGCCGAAGCCT	1.57	2.66	1.24	2.13	0.723	3.79	6	6.59	6.78	7.96	1.87	2.65	0.898	0.823	1.29	1.93	0.544	2.96	0.898	2.22
GGAACGAGGGCAAGTTGATAGGAGAGTTTGATGG	0.63	0.287	-0.48	0.289	-0.332	1.81	1.05	0.946	0.0757	0.63	3.49	2.69	-0.522	0.0128	0.664	0.817	1.15	0.165	-0.204	2.63
ACAGCCAGGTGATGAAGGTAACTCAGGCTATCAT	-0.381	-0.496	-0.468	-0.553	-0.982	0.0268	0.565	-0.0458	-0.229	-0.315	0.0691	0.392	-0.315	-0.803	-0.425	-0.407	-0.502	0.0022	-0.504	-0.00483
ATCTCTAGGTAAGACTCAGTTGAGTGAAGAACGC	0.19	0.256	-0.143	0.303	0.234	-0.0553	0.0512	0.121	-0.116	-0.195	1.79	0.839	0.212	0.517	0.307	-0.135	0.188	-0.38	0.696	0.11
AAAATGAGGTTATACGTAGATCAGGGAAGAAAGT	2.34	2.36	0.225	1.87	0.19	3.52	2.69	2.4	1.33	1.9	4.62	3.11	2.19	1.29	0.818	1.37	0.994	1.99	0.921	1.56
GGAGCGAGGGCAAGTTGATAGCAGAGTTTGATGG	0.394	0.0427	-0.544	0.219	-0.594	0.728	0.238	0.276	-0.604	-0.121	0.723	0.346	-0.895	-0.911	0.261	0.533	0.345	0.395	-0.343	2.56
TATACAGGGTCAAAGGCAAGAGTACGAATGTCGA	6.51	6.12	2.15	4.62	2.67	5.97	7.76	6.96	4.69	6.75	2.4	4.77	3.32	1.87	2.27	3.86	1.15	5.3	1.42	4.43
CCTGCTATGTCATGGTCAGCTAATCTACAGTATG	0.128	-0.0634	-0.269	-0.0445	-0.226	-0.318	0.0811	-0.104	0.0801	0.346	0.893	0.445	0.205	0.546	-0.0268	-0.217	-0.359	-0.187	-0.218	0.913
CCGAGTAGGTTGTGGGGCATTCAGGCAACGGTGA	-0.145	-0.118	0.0165	0.178	-0.163	0.496	0.169	1.61	-0.549	0.776	1.04	1.29	-1.06	-0.659	0.736	-0.334	0.115	-0.303	0.109	0.0437
ATCTCTAGGTAAGACTGAGTTCAGTGAAGAACGC	0.449	0.657	0.601	0.352	0.691	0.568	-0.0566	0.369	0.167	0.0734	1.52	1.3	0.582	0.923	0.874	2.66	3.46	0.632	0.634	0.692
CCGACTGTGGCAAGGTTACCATAACGCACAGCCA	0.166	0.546	-0.172	0.46	-0.922	1.07	1.1	0.984	-0.132	0.352	1.15	0.507	-0.345	-0.505	0.63	0.176	0.241	0.594	0.511	0.885
GCGACTGGGGCAAAGCAGGTTACTATAAGGTTGG	0.109	0.31	-0.478	0.342	-0.602	1.4	1.31	1.5	0.185	1.06	4.62	3.88	0.068	-0.036	0.617	0.375	-0.473	0.949	-0.471	0.879
TCTTGTAGATCAACAGGAGGTTAAGGAAGATCGA	0.186	0.637	-0.0408	0.484	-0.341	1.24	0.0349	1.22	2.48	1.68	1.4	0.448	1.51	0.495	0.156	0.485	-0.267	0.702	0.0704	0.516
CGAACTAGGTCATTGACAGGCCAGTGAATAGTAA	4.02	2.69	-0.0414	1.9	-0.365	4.67	7.02	6.4	3.9	5.91	8.3	7.98	0.866	1.34	1.29	1.34	-0.173	2.06	-0.0851	3.64
TCTTGTAGATCAAAGATTAAGAAAGCCGAAGCCT	0.277	0.499	-0.302	0.245	-0.0264	1.12	1.55	3.63	3.56	3.75	1.71	0.407	0.363	0.404	-0.224	0.137	-0.525	0.257	0.694	-0.16
TTACCATGGTGAGCTGAGGTCGTTGATCCAACTC	0.322	0.0093	-0.568	0.111	-1.05	0.702	-0.38	-0.0543	-0.214	-0.294	-0.23	0.397	-0.517	-0.449	-0.916	1.87	-0.0892	1.14	-0.905	0.272
ATCTCTAGGTAAAGCTAGTTCAGTGAATGCAAAT	0.153	1.45	-0.0105	0.175	0.196	0.456	-0.125	0.354	0.0636	0.224	2.03	1.83	0.606	0.732	0.371	1.07	0.241	0.383	0.278	0.0194
TCTTGTAGATCAACAGGAGGTTAAGCAAGATCGA	0.257	0.838	-0.069	0.853	-0.368	1.48	0.076	1.47	2.39	1.74	1.61	0.884	0.4	0.795	-0.0893	0.934	0.136	1.22	-0.27	0.659
CTCGAAAGGTCGGTTGAGGTGAGTATTCGGATAA	2.94	1.75	-0.326	1.32	-0.125	2.56	-0.124	1.15	0.0232	0.23	0.311	0.955	-0.267	0.135	1.02	3.05	-0.0873	2.04	0.255	3.25
CTCGAAAGGCCGGTTGAGGTGAGTATACGGATAA	-0.00227	-0.411	-0.91	-0.654	-0.709	-0.134	-0.122	-0.607	-0.213	-0.48	-0.491	-0.359	-0.611	-0.528	-1.35	-0.133	-0.38	1.91	-1.14	0.703
ATATGTCGGTTAAGGGTCATTCAGGTTGGTTCGC	4.54	4.44	3.12	4.03	1.48	5.44	8.83	8.47	7.13	9.33	2.75	4.81	2.12	1.06	3.13	5.03	2.46	4.78	2.84	3.31
ATACCAAGGTGATCATGAGGTCGTTGATACTAAC	1.75	1.61	0.874	1.38	-0.0501	1.89	0.785	0.728	0.266	0.604	0.474	1.5	0.599	0.991	0.68	3.42	1.96	2.22	0.136	1.49
GCGACTGGGGCATCAGGAGGTTACCATAACTTAA	0.0636	0.325	0.0698	0.842	-1.05	1.7	1.35	1.26	0.00065	0.599	3.82	3.59	-0.435	-0.747	0.816	0.63	-0.0464	1.16	-0.466	1.21
GGAACGAGGGCATTAGAGTTGATAGCATGGCGAT	0.899	2.35	-0.104	0.257	-0.699	1.22	0.982	0.676	0.105	0.129	3.06	2.02	-0.0353	-0.143	0.508	3.02	0.854	0.328	-0.0747	1.79
CCTGCTAGGTCATGGTCAACTAATCTACAGTATG	3.72	2.85	0.245	1.98	-0.184	3.72	2.81	3.17	0.82	1.92	4.88	4.48	0.715	0.58	1.66	1.82	-0.415	2.94	0.861	4.06

Reference: the supplement of paper PMC6555819
